According to PubChem BioAssay:

Experiment: optical density shifts of acrAB sulA E. coli – strain DRC41, OD650, 48 h, E. coli filamentation inducer project, primary screen (AID 1152);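 also: E. coli MC1000 strain DRC41 lacking acrAB efflux pump and sulA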
Settings: higher = more signal, called active from +8 up or from −8 down

z-score, inactive:
Cc1cc(C)c(-c2cc([C@H](C)ON=C[C@@H](C)[C@H](OCc3ccccc3)C(C)C)on2)c(C)c1 -0.3
CC(CCN1CCCCc2nc(C)c(C)cc21)=NO[C@H](C)c1cn([C@@H]2COC[C@H]2O)nn1 0.431
COC(=O)[C@H](C)NC(=O)CCC1CC(OC(=O)NCc2ccc3c(c2)OCO3)CC2(CCCC(COC(=O)NCc3ccccc3)O2)O1 (stereo partly specified) 1.07
CC(=O)OC[C@H]1O[C@H](C#CCC2CCCCC2)C=C[C@@H]1OC(C)=O 0.457
CN1CCc2nc(-c3ccccc3)c(-c3ccccc3)cc2C1 0.67
CO[C@H]1COC(=O)CCC[C@H](C)[C@H](OC)COC(=O)CC=C[C@@H]1C 0.928
COCOc1ccc(Br)cc1C(=O)C=Cc1ccc2c(c1)OCO2 0.677
CCN1C(=O)[C@H]2[C@H]3[C@H](O)[C@H](O)CC(=NO[C@@H](C)c4cc(-c5c(C)cc(C)cc5C)no4)[C@@H]3CC[C@H]2C1=O 0.663
C[C@@H](c1ccccc1)N1C(=O)[C@H]2[C@H]3[C@H](O)[C@H](O)CC(=NNC(=O)OCc4ccccc4)[C@@H]3CC[C@H]2C1=O 0.362
CO[C@H]1COC(=O)CCC[C@H](C)[C@@H](OC)COC(=O)CC=C[C@@H]1C 0.0226
CO[C@H]1COC(=O)CC=C[C@H](C)[C@H](OC)COC(=O)[C@@H](C)NC(=O)CC=C[C@@H]1C -0.619
CC(CCN1CCCc2nc(C)c(C)cc21)=NOC[C@@H](C)[C@H](OCc1ccccc1)C(C)C 0.259
COc1ccc(COC(=O)NN=C2C[C@@H](O)[C@@H](O)[C@@H]3[C@@H]4C(=O)N([C@@H](C)c5ccccc5)C(=O)[C@@H]4CC[C@H]23)cc1 0.486
C=C(C)C(=O)OC[C@H]1CN2[C@@H](CC[C@@H](C)[C@@H]2c2ccc(Br)cc2)C(=O)O1 -1.41
O=C1[C@H]2[C@H]3[C@H](O)[C@H](O)CC(=NOC[C@@H](O)COCc4ccco4)[C@@H]3CC[C@H]2C(=O)N1Cc1ccc2c(c1)OCO2 1.56
O=C(NN=C1C[C@@H](O)[C@@H](O)[C@@H]2[C@@H]3C(=O)N(c4ccc(F)cc4F)C(=O)[C@@H]3CC[C@H]12)OCc1ccccc1 0.342
CC(=O)OC[C@H]1O[C@H](CC=NOC[C@@H](O)COCc2ccco2)C=C[C@@H]1OC(C)=O 0.241
CCN1C(C)=C(C(=O)OC)[C@@H](c2ccccc2)N2C(=O)[C@](O)(C(=O)OC)CC(C(C)=O)=C12 -0.0844
CC(C)CON=C1C[C@@H](O)[C@@H](O)[C@@H]2[C@@H]3C(=O)N([C@@H](C)c4ccccc4)C(=O)[C@@H]3CC[C@@H]12 -0.196
COC(=O)CC=C1c2ccccc2[C@H](OC)[C@H]1C 0.101
CC(=O)OC[C@H]1O[C@H](CC=NOC[C@@H](O)[C@H]2O[C@@H]3OC(C)(C)O[C@@H]3[C@H]2O)C=C[C@@H]1OC(C)=O -1.11
C#CCCCON=C1C[C@@H](O)[C@@H](O)[C@@H]2[C@@H]3C(=O)N(C[C@@H]4CCCO4)C(=O)[C@@H]3CC[C@H]12 -0.25
CCN1C(=O)[C@H]2[C@H]3[C@H](O)[C@H](O)CC(=NNC(=O)OCc4ccccc4)[C@H]3CC[C@H]2C1=O -1.89
C[C@@H]1CC[C@H]2C(=O)OC(Cc3ccccc3)CN2[C@H]1c1ccc(Br)cc1 (stereo partly specified) 0.283
CC(C)=NOC(C)CN1CCCCc2nc(C)c(C)cc21 (stereo unspecified) -0.866
COC(=O)[C@@H]1CC[C@H](C)[C@@H](c2ccc(C)cc2)N1C(=O)c1ccc(C=NOC[C@@H](O)[C@H]2O[C@@H]3OC(C)(C)O[C@@H]3[C@H]2O)cc1 1.44
CCOC(=O)[C@H](Cc1ccccc1)NC(=O)CCC1CC(OC(=O)NCc2cccc3ccccc23)CC2(CCCC(COC(=O)NCCc3ccccc3OC)O2)O1 (stereo partly specified) -0.0287
CON=C[C@@H](OC)[C@H](C)C=CCC(=O)OC -2.24
O=C(NCCC[N+]1=CC=NC1c1ccccc1)N1CCCc2nc(-c3ccc(Br)cc3)ccc21 (stereo unspecified) 0.315
COc1cccc([C@H](O)Cn2cc(-c3ccc(CON=C(C)C)cc3)nn2)c1 0.697
C=CC[C@@H]1C=C[C@H](Oc2ccc(C)cc2)[C@@H](COC(=O)NCc2cccc3ccccc23)O1 -0.575
COC(=O)[C@H](C)NC(=O)CCC1CC(OC(=O)NCCc2ccc(F)cc2)CC2(CCCC(COC(=O)NCCOc3ccccc3)O2)O1 (stereo partly specified) -0.651
CO[C@@H](C(C)C)[C@@H](C)C1OC(=O)CC1O (stereo partly specified) 0.486
CO[C@@H]1C=CCC(=O)N[C@@H](C)C(=O)OC[C@@H](NS(=O)(=O)c2ccc(C)cc2)[C@H](C)C=CCC(=O)OC[C@H]1C -0.481
O=C1[C@H]2[C@H]3[C@H](O)[C@H](O)CC(=NO[C@@H]4O[C@H](CO)[C@@H](O)[C@H](O)[C@H]4O)[C@@H]3CC[C@H]2C(=O)N1C1CCCCC1 0.381
CCOC(=O)[C@H](CC(C)C)NC(=O)CCC1CC(OC(=O)NCc2ccc3c(c2)OCO3)CC2(CCCC(COC(=O)NCCOc3ccccc3)O2)O1 (stereo partly specified) -0.832
